This is an account of results in PubChem BioAssay (EPA / NIEHS).

Values joined by “and” are separate entries in the source; they are usually repeats but may differ in a detail not shown here. Equal entries are not always repeated. Inconclusive results are not listed. Some compounds were tested as several samples or in several runs, with calls that do not always agree. Active and inactive are the calls of the source. How the source made its calls: active means hit-call score of the fitted dose curve at least 0.9, where 1 is the maximum; inconclusive means response in the unintended direction; inactive means score below 0.9.

A short description of the experiment: TOX21_p53_BLA_p5_viability: Viability Assessment in the Tox21 HCT-116 p53 Agonism Beta-lactamase Assay, Phase 5 (AID 2283600). The text has this:
TOX21_p53_BLA_p5 is a cell-based, single-readout assay that uses HCT116, a human intestinal cell line, […] in a 1536-well plate.TOX21_p53_BLA_p5_viability is an assay readout measuring cellular ATP content and detected with CellTiter-Glo Luciferase-coupled ATP quantitation.TOX21_p53_BLA_p5_viability used a type of viability reporter where loss-of-signal activity can be used to understand changes in the cell viability. Furthermore, this assay endpoint can be referred to as a secondary readout, because this assay has produced multiple assay endpoints where this one serves a viability function. To generalize the intended target to other relatable targets, this assay endpoint is annotated to the cell cycle intended target family, where the subfamily is cytotoxicity.
Thawing Method: Place 14 mL of pre-warmed thaw medium into a 15 mL of conical tub. Remove the vial of cells to be thawed from liquid nitrogen and thaw rapidly by placing at 37C in a water bath with gentle agitation for 1-2 minutes. Decontaminate the vial by wiping with 70% ethanol before opening in a biological safety cabinet. Transfer the vial contents drop-wise into 14 mL of thaw medium in a sterile 15-mL conical tub. Centrifuge cells at 900 rpm for 4 minutes and resuspend in thaw medium. Transfer contents to the T75 tissue culture flask containing Thaw Medium and place flask in a humidified 37C/5% CO2 incubator. Switch to growth medium at first passage.Propagation Method: Aspirate medium, rinse once in DPBS, add 0.25% Trypsin/EDTA and swirl to coat the cell evenly. Add an equal volume of Growth Medium to inactivate Trypsin after 2-3 minutes incubation at 37C. Centrifuge cells at 900 rpm for 4 minutes and resuspend in growth medium. Cell should be passage or fed at least twice a week.Assay Protocol: Harvest cells from culture in growth medium and resuspend in assay medium. 2.2 Dispense 4000 cells/5 uL/well into 1536-well black/clear bottom plates using a Multidrop dispenser. After the cells were incubated at 37C for 5 hours, 23 nL of compounds dissolved in DMSO were transferred to the assay plate by a PinTool resulting in a 217-fold dilution. Incubate the plates for 16 hours at 37C, 5% CO2. Add 1 uL of 6X LiveBLAzer FRET B/G (CCF4-AM) Substrate Mixture to each well using a BioRAPTR dispenser and incubate the plates at room temperature for 2 hours. Measure fluorescence intensity at 460 and 530 nm emission and 405 nm excitation by an Envision detector. Data is expressed as the ratio of 460nm/530nm emissions. Add 4 uL of Cell-titer Glo to each well using BioRAPTR and incubate the plates at room temperature for […]. For cell viability readout that measures cytotoxicity, 4 ul/well of CellTiter-Glo reagent was added into the assay plates using a Flying Reagent Dispenser. After 30 min incubation at room temperature, the luminescence intensity in the plates was measured using a ViewLux plate reader.
For the compound `Nc1ccc(S(=O)(=O)Nc2ccc(Cl)nn2)cc1`, the compound was called inactive.

On to `C[C@]12C=CC(=O)N[C@@H]1CC[C@@H]1[C@@H]2CC[C@]2(C)[C@@H](C(=O)Nc3cc(C(F)(F)F)ccc3C(F)(F)F)CC[C@@H]12`, for which the result was inactive.

With `NC(=S)NC(N)=S`, the result was inactive.

Turning to `CC(=O)OCCN(CCOC(C)=O)c1ccc(N=Nc2ccc([N+](=O)[O-])cc2C#N)cc1`, the call was inactive.

As to `O=C(NOC[C@H](O)CO)c1ccc(F)c(F)c1Nc1ccc(I)cc1F`, the compound was called inactive.

In the case of `CC(=O)Oc1ccccc1C(=O)Nc1ncc([N+](=O)[O-])s1`, the compound was called inactive and the AC50 is 10.7 µM (active).

As for `CCOc1ccccc1O[C@H](c1ccccc1)[C@H]1CNCCO1`, the compound was called inactive.

Consider `CNCCCN1c2ccccc2CCc2ccccc21`, for which the call was inactive.

As for `CCCCCCCCCCCl`, the outcome was inactive.

In the case of `OC[C@@H](O)C(O)[C@@H](O)CO` (stereo not given in full), the compound was classed as inactive.

As to `CCC(C)(C)c1ccc(CC(C)CN2C[C@@H](C)O[C@@H](C)C2)cc1` (stereo not given in full), the compound was classed as inactive.

Turning to `CN(C)c1cc(NC(=O)CNC(C)(C)C)c(O)c2c1C[C@H]1C[C@H]3[C@H](N(C)C)C(=O)C(C(N)=O)=C(O)[C@@]3(O)C(=O)C1=C2O`, the outcome was inactive.

Turning to `O=S(O)CNc1ccc(S(=O)(=O)c2ccc(NCS(=O)O)cc2)cc1`, the call was inactive.

Regarding `CC(=O)O[C@H]1C[C@@H]2CC[C@@H]3[C@H](CC[C@@]4(C)[C@H]3C[C@H]([N+]3(C)CCCCC3)[C@@H]4OC(C)=O)[C@@]2(C)C[C@@H]1[N+]1(C)CCCCC1`, the outcome was inactive.

Turning to `O=C(O)c1c(Cl)cccc1Cl`, the compound was called inactive.

`C=CCn1c(=O)n(CC=C)c(=O)n(CC=C)c1=O`: the compound was classed as inactive.

For `CC(C)C(O)(c1ccc(OC(F)(F)F)cc1)c1cncnc1` (stereo not given), the result was inactive.

`Cc1ccc(/C=N/n2c(-c3ccccc3)csc2=S)cc1`: the result was inactive.

For the compound `O=[N+]([O-])c1ccccc1C(F)(F)F`, the compound was called inactive.

For `C#CCN(C)CCCOc1ccc(Cl)cc1Cl`, the result was inactive.

`C/C=C(\C)C(=O)OCC/C=C\CC`: the outcome was inactive.

With `CCN(CC)c1cccc(O)c1`, the outcome was inactive.

On to `O=[N+]([O-])c1ccc2[nH]ncc2c1`, for which the result was inactive.

`CCOC(=O)c1c(N)sc2c1CCN(Cc1ccccc1)C2`: the compound was classed as inactive.

On to `CC1=C(/C=C/C(C)=C/C=C/C(C)=C\C(=O)O)C(C)(C)CCC1`, for which the call was inactive.

For the compound `C=C(C)C(=O)OCCCCCCCCCCCCC`, the compound was called inactive.

For the compound `Cc1c(O)cccc1C(=O)N[C@@H](CSc1ccccc1)[C@H](O)CN1C[C@H]2CCCC[C@H]2C[C@H]1C(=O)NC(C)(C)C`, the AC50 was 33.1 µM (active) and 19.5 µM (active).

`Oc1c(Cl)cc(Cl)c2cccnc12`: the compound was called inactive.

In the case of `Nc1ncnc2c1ncn2[C@@H]1O[C@H](COP(=O)(O)OP(=O)(O)OP(=O)(O)O)[C@@H](O)[C@H]1O`, the outcome was inactive.

Regarding `CC(=C\c1ccccc1)/C=C1/SC(=S)N(CC(=O)O)C1=O`, the compound was called inactive.

`CCc1nn(CCCN2CCN(c3cccc(Cl)c3)CC2)c(=O)n1CCOc1ccccc1`: the call was inactive.

Turning to `CCCC(=O)O[C@]1(C(=O)COC(=O)CC)[C@@H](C)C[C@H]2[C@@H]3CCC4=CC(=O)C=C[C@]4(C)[C@@]3(F)[C@@H](O)C[C@@]21C`, the outcome was inactive.

On to `CC(C)(C)NC[C@H](O)COc1ccccc1C1CCCC1`, for which the compound was called inactive.

For the compound `CCN(CC)CCOc1ccc(C(O)(Cc2ccc(Cl)cc2)c2ccc(C)cc2)cc1` (stereo not given), the compound was called inactive.

`c1ccc(-n2cnnn2)cc1`: the compound was called inactive.

With `CC1=C(C)C(=O)C(C(CCCCCC(=O)O)c2ccccc2)=C(C)C1=O` (stereo not given), the compound was classed as inactive.

Take `N=C(N=C(N)N)N1CCOCC1`: the call was inactive.

As for `C[C@@H]1[C@H](O)[C@@H](C)/C=C/C=C/C=C/C=C/C=C/C=C/C=C/[C@H](O[C@@H]2O[C@H](C)[C@@H](O)[C@H](N)[C@@H]2O)C[C@@H]2O[C@](O)(C[C@@H](O)C[C@@H](O)[C@H](O)CC[C@@H](O)C[C@@H](O)CC(=O)O[C@H]1C)C[C@H](O)[C@H]2C(=O)O`, the call was inactive.

On to `COc1cc2c3cc1Oc1cc(ccc1O)C[C@@H]1c4c(cc(OC)c(O)c4Oc4ccc(cc4)C[C@@H]3N(C)CC2)CC[N+]1(C)C`, for which the compound was called inactive.

By AC50 is commonly meant the midpoint of the concentration-response curve, whichever way the signal moves.
